Measured values published in PubChem BioAssay (NCI).
About 79,000 compounds went through this panel and 15% of them were active in at least one assay; those are over-represented in the sample as a whole. Rule as the data show it: active = growth inhibition above about 70%; inactive = the rest.

Experiments:
[1] = NCI Yeast Anticancer Drug Screen. Data for the rad50 strain (AID 155);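 also: 0% = growth of vehicle-only cultures of the same strain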; conditions: S. cerevisiae rad50 strain growth inhibition; at 50.0 µM; hits give high values
Method in brief: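 Compounds were tested on a yeast strain with an engineered DNA damage repair alteration; the reported value is growth inhibition normalised to vehicle treatment.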

[2] = NCI Yeast Anticancer Drug Screen. Data for the mec2-1 strain (AID 157); conditions: S. cerevisiae mec2-1 strain, at 50.0 µM, hits give high values
Method in brief: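 Readout is yeast growth inhibition, normalised to vehicle-treated controls, in the mec2-1 strain exposed to compound.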

[3] = NCI Yeast Anticancer Drug Screen. Data for the sgs1 mgt1 strain (AID 161);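 also: 0% = growth of cultures given vehicle only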; conditions: S. cerevisiae sgs1 mgt1 strain, at 50.0 µM, hits give high values
Method in brief: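 This yeast growth screen uses a strain with defined DNA-repair lesions; compound-treated growth is compared with vehicle-treated growth.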

[4] = NCI Yeast Anticancer Drug Screen. Data for the cln2 rad14 strain (AID 165);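 also: 0% = growth equal to vehicle treated cultures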; conditions: S. cerevisiae cln2 rad14 strain, at 50.0 µM, hits give high values
Method in brief: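 Relative to vehicle controls, growth inhibition of compound-treated cln2 rad14 yeast was recorded.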

[5] = NCI Yeast Anticancer Drug Screen. Data for the bub3 strain (AID 167); conditions: S. cerevisiae bub3 mutant strain, at 50.0 µM, hits give high values
Method in brief: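 Growth of a checkpoint-deficient yeast mutant is measured after compound exposure. Values represent inhibition relative to vehicle.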

[6] = NCI Yeast Anticancer Drug Screen. Data for the mlh1 rad18 strain (AID 175); conditions: S. cerevisiae mlh1 rad18 strain growth inhibition; at 50.0 µM; hits give high values
Method in brief: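 Test agents were incubated with a yeast strain of defined genotype (DNA damage repair defect). Inhibition of growth was derived by comparison with vehicle-exposed cultures.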

Measured: growth inhibition

NC1=NN(c2ccccc2)C(=O)C1C(=O)C(=O)Nc1ccc(Cl)c(Cl)c1 (configuration not stated)
inactive: [1] -6.4% | [2] -23.8% | [3] 11.8% | [4] 0.15% | [5] 12.2% | [6] -6.2%

Cc1cccc2c1c1ccc3c(c1n2C)C(=O)C=CC3=O
inactive: [1] 5.05% | [2] -12.4% | [3] 4.6% | [4] 18.6% | [5] -11.2% | [6] -5%

COc1cc(O)c(Cc2ccccc2O)c(O)c1C(=O)CCc1ccccc1
inactive: [1] -17.4% | [2] -34.5% | [3] -13.5% | [4] -5.65% | [5] -35.9% | [6] -7.9%

CC(C)CCOc1ccc(CCO)cc1
inactive: [1] 0.45% | [2] -8.9% | [3] -4.5% | [4] -7.75% | [5] -36.4% | [6] -24.8%

O=C(Nc1cccc([N+](=O)[O-])c1)Oc1ccc(-c2ccccc2)cc1
inactive: [1] 17.9% | [2] 36.2% | [3] 18.5% | [4] -3.75% | [5] 57.7% | [6] 25.4%

CNc1c(F)cc(N=Nc2ccccc2)cc1F
inactive: [1] 14.7% | [2] -8.2% | [3] 30% | [4] -20.7% | [5] -4% | [6] 10.1%

O=C(O)c1cc(=O)c2ccccc2[nH]1
inactive: [1] 4.45% | [2] 8.4% | [3] 1.35% | [4] 6.5% | [5] 8.2% | [6] 17.9%

O=[N+]([O-])c1cc(Br)cc2c1[nH]c1nc3ccc(C(F)(F)F)cc3nc12
inactive: [1] 45.5% | [2] -17.9% | [3] 8.1% | [4] 17.4% | [5] -2.2% | [6] -3.55%

CC(=O)C1CCC2C3CC=C4CC(O)CCC4(C)C3CCC12C (configuration not stated)
inactive: [1] 26.4% | [2] 18.4% | [3] 23.8% | [4] 45.3% | [5] 37% | [6] 46.6%

Cc1cc(O)c(C(c2ccccn2)c2c(O)cc(C)[nH]c2=O)c(=O)[nH]1
inactive: [1] -4.85% | [2] 6.15% | [3] -7.9% | [4] -2.55% | [5] -0.25% | [6] 5%

CC(C)(C)c1cc(O)c(C(=O)O)cc1O
inactive: [1] 39.6% | [2] 29.6% | [3] 44.8% | [4] 17.6% | [5] -3.9% | [6] 33.9%

CCOC(=O)CC(c1ccc2c(c1)OCO2)c1cc(OC)c(OC)c(OC)c1 (configuration not stated)
inactive: [1] -7.65% | [2] 24.9% | [3] -3% | [4] 0.45% | [5] 29.1% | [6] 3.2%

O=S(=O)(/C=C/c1ccc(F)cc1)Cc1ccccc1
inactive: [1] -3.2% | [2] -15.6% | [3] 0.65% | [4] 12.9% | [5] -4% | [6] 11.7%

CN(N=O)C(N)=NC(=O)c1ccccc1
inactive: [1] 11.4% | [2] 10% | [3] 20.9% | [4] -20.6% | [5] -16.1% | [6] -35.3%

COC(=O)/C=C(\C)Nc1cccc([N+](=O)[O-])c1
inactive: [1] -15.2% | [2] -0.65% | [3] -18.9% | [4] -36.9% | [5] -0.75% | [6] -7.3%

CNc1nc(SC)nc2[nH]ncc12
inactive: [1] 7.1% | [2] -9.2% | [3] 2.45% | [4] -3.2% | [5] 23% | [6] 2.05%

CCCCCCCCCCCCSCCSCCC
inactive: [1] -19.1% | [2] -10.7% | [3] 1% | [4] -14.6% | [5] -7.35% | [6] 4.5%

Cc1cc(-c2ccccc2)c(C#N)c(=O)[nH]1
inactive: [1] -4.5% | [2] 12.2% | [3] -10.8% | [4] -14.8% | [5] 3.65% | [6] -7.35%

NC(=O)c1ccccn1
inactive: [1] 20.7% | [2] -5.45% | [3] 15% | [4] 18.3% | [5] 0.75% | [6] 28.4%

CCCCCc1nnc2n1N=C(c1ccc(Cl)cc1)CS2
inactive: [1] -26.6% | [2] -13.9% | [3] -2.5% | [4] 4.1% | [5] -17.6% | [6] 3.5%

CC1=NN(c2cc(S(=O)(=O)O)ccc2Cl)C(=O)C1N=Nc1ccccc1 (configuration not stated)
inactive: [1] -23.3% | [2] -26.2% | [3] -30.1% | [4] 12.3% | [5] -20.6% | [6] -24.8%

CN(C)C1C(=O)C(C(=O)NCN2CCCC2)=C(O)C2(O)C(=O)C3=C(O)c4c(O)cccc4C(C)(O)C3CC12 (configuration not stated)
inactive: [1] 2.75% | [2] -4.7% | [3] -10.2% | [4] -27.9% | [5] -26.9% | [6] 21.4%

CC(CC(=N)N)NC(=O)C1CCC(N)=N1 (configuration not stated)
inactive: [1] 6% | [2] -41.2% | [3] 2.15% | [4] -1.6% | [5] -14.2% | [6] -9.75%

CCNc1cc2oc(=O)cc(C)c2cc1C
inactive: [1] -30.7% | [2] -22.5% | [3] -11.4% | [4] 8.05% | [5] -19% | [6] -28.2%

O=C(O)c1cccc(C(=O)c2ccccc2)c1
inactive: [1] 5.55% | [2] 6.15% | [3] 20.4% | [4] 4.4% | [5] -11.7% | [6] 0.7%

CCN(CC)CCn1c(=O)c2c(ncn2C)n(C)c1=O
inactive: [1] -5.55% | [2] -22.7% | [3] 12.6% | [4] -36.3% | [5] 11.8% | [6] -15.6%

CC(C)OC(=O)C1CCC(=O)N1 (configuration not stated)
inactive: [1] 12.1% | [2] -6.25% | [3] -7.4% | [4] -84.1% | [5] 19% | [6] -20.4%

CC(C)(C)CC(C)(C)[N+](=O)[O-]
inactive: [1] -1.15% | [2] -14.6% | [3] 2.75% | [4] 6.85% | [5] -3.25% | [6] 18.4%

S=C(Nc1ccc(I)cc1)SCc1ccc2c(c1)OCO2
inactive: [1] 32.5% | [2] 14.4% | [3] 25.5% | [4] 32.2% | [5] -3.65% | [6] 23.8%

Nc1ccc(C(=O)Nc2ccc(NC(=O)c3ccco3)c(O)c2)cc1
inactive: [1] 2.5% | [2] -11.3% | [3] 31.6% | [4] 13.4% | [5] 20.7% | [6] 10.1%

CC1(C)CCC2(C(=O)OC3OC(CO)C(O)C(O)C3O)CCC3(CO)C(=CCC4C5(C)CC(O)C(O)C(C)(C(=O)OC6OC(CO)C(O)C(O)C6O)C5CCC43C)C2C1 (configuration not stated)
inactive: [1] 2.3% | [2] 4.45% | [3] 17.6% | [4] 23.2% | [5] 19.3% | [6] -92.2%

N#CCCCN1C(=O)c2ccccc2C1=O
inactive: [1] -22.1% | [2] -18.9% | [3] -8.25% | [4] 21% | [5] -15.5% | [6] -18.4%

CCC(=O)/C=C/c1ccccc1
inactive: [1] -1.55% | [2] -14.2% | [3] -22.1% | [4] -23.9% | [5] -34.5% | [6] -47.6%

COC(=O)C1C(=O)N(C)c2cc(C)c(C)cc2C1(C)C (configuration not stated)
inactive: [1] 7.55% | [2] -9.4% | [3] 1.6% | [4] 5.8% | [5] 24.9% | [6] -3.9%

Cc1[nH]c2ccc([N+](=O)[O-])cc2c1C
inactive: [1] 19.1% | [2] -5.15% | [3] 32.1% | [4] 26.4% | [5] 25.4% | [6] 38.4%

COc1ccc2cc(CC(=O)c3ccccc3)ccc2c1
inactive: [1] -24.2% | [2] -6.95% | [3] -11.2% | [4] -37.8% | [5] -17.1% | [6] -3.5%

Cc1cccc(C)c1NC(=O)C(=O)C(C#N)c1c(Cl)cccc1Cl (configuration not stated)
inactive: [1] -38% | [2] 5.2% | [3] 16.4% | [4] -25.2% | [5] -4.85% | [6] 10.7%

CNC(=O)C1CCC(=O)N1CN(C(C)=O)c1ccccc1 (configuration not stated)
inactive: [1] 3.85% | [2] 13.9% | [3] -12.9% | [4] 13.7% | [5] -13.9% | [6] -63.5%

COc1ccc(C2(C)c3ccccc3C(=O)C(C)(C)C2(C)CC(=O)O)cc1 (configuration not stated)
inactive: [1] -0.65% | [2] 6.45% | [3] -1.8% | [4] -9.7% | [5] 5.05% | [6] 5.2%

CC1=CC(C)(C)NC(=S)N1CCO
inactive: [1] 1.95% | [2] -18.6% | [3] 25.3% | [4] 13.4% | [5] 1.15% | [6] 32.3%

CNC(=O)C(c1ccccc1)C(F)(F)F (configuration not stated)
inactive: [1] 8.1% | [2] 3.9% | [3] -6.7% | [4] -12.4% | [5] 10.3% | [6] 4.3%

Nc1nc(Cl)nc2c1ncn2C1CCC(CO)O1 (configuration not stated)
inactive: [1] -21.2% | [2] 1.35% | [3] -7.9% | [4] 5.5% | [5] 4.15% | [6] 16.1%
